Data: PubChem BioAssay AID1159580 (chemical genetic matrix, 2015)
Values joined by “and” are separate entries in the source; they are usually repeats but may differ in a detail not shown here. Equal entries are not always repeated. The whole screen tested about 5,500 compounds, of which about 2,000 (36%) were called active. Roughly 18% stayed inconclusive and do not appear here. Rule as the data show it: active = normalized growth mostly below about 0.91 (no sharp cut-off); inconclusive = no clear call, values can overlap the other calls; inactive = mostly above about 0.92. Some of the results follow.

Experiment: chemical genetic growth profiling, strain panel (AID 1159580);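 also: tested at 20 µM; growth read once vehicle control cultures reached saturation at 30 °C; 1 = growth at the plate median or of vehicle wells; lower values mean less growth of the strain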
Conditions: growth OD

Measured: normalized growth

CC(C)=CCCC1(C)C=Cc2c(O)c3c(c(CC=C(C)C)c2O1)OC12C(CC4CC1C(C)(C)OC2(C/C=C(/C)C(=O)O)C4O)C3=O (configuration not stated)
inactive: S. cerevisiae deletion strains, locus YAL013W, strain DEP1, active compounds read low 1.01 | S. cerevisiae deletion strains, locus YBR021W, strain FUR4, active compounds read low 1.07 | S. cerevisiae deletion strains, locus YBR229C, strain ROT2, active compounds read low 0.959 | S. cerevisiae deletion strains, locus YCL029C, strain bik1, active compounds read low 0.994 | S. cerevisiae deletion strains, locus YDL035C, strain GPR1, active compounds read low 0.961 | S. cerevisiae deletion strains, locus YDL074C, strain BRE1, active compounds read low 1.01 | S. cerevisiae deletion strains, locus YDL101C, strain DUN1, active compounds read low 0.978 | S. cerevisiae deletion strains, locus YDL185W, strain tfp1, active compounds read low 0.997 | S. cerevisiae deletion strains, locus YDL192W, strain arf1, active compounds read low 0.947 | S. cerevisiae deletion strains, locus YDR101C, strain arx1, active compounds read low 0.96 | S. cerevisiae deletion strains, locus YDR162C, strain NBP2, active compounds read low 0.851 | S. cerevisiae deletion strains, locus YDR318W, strain mcm21, active compounds read low 0.988 | S. cerevisiae deletion strains, locus YDR388W, active compounds read low 0.99 | S. cerevisiae deletion strains, locus YDR502C, strain sam2, active compounds read low 1.02 | S. cerevisiae deletion strains, locus YEL061C, strain CIN8, active compounds read low 0.989 | S. cerevisiae deletion strains, locus YER110C, active compounds read low 0.981 | S. cerevisiae deletion strains, locus YER155C, strain BEM2, active compounds read low 1.04 | S. cerevisiae deletion strains, locus YER167W, strain BCK2, active compounds read low 1.01 | S. cerevisiae deletion strains, locus YGL078C, strain dbp3, active compounds read low 1.01 | S. cerevisiae deletion strains, locus YGL086W, strain mad1, active compounds read low 0.993 | S. cerevisiae deletion strains, locus YGL248W, strain PDE1, active compounds read low 0.994 | S. cerevisiae deletion strains, locus YGR135W, strain pre9, active compounds read low 1.06 | S. cerevisiae deletion strains, locus YGR229C, strain SMI1, active compounds read low 0.988 | S. cerevisiae deletion strains, locus YGR252W, strain gcn5, active compounds read low 1.17 | S. cerevisiae deletion strains, locus YHR030C, strain SLT2, active compounds read low 1.01 and 0.984 | S. cerevisiae deletion strains, locus YHR079C, strain IRE1 (second series), active compounds read low 0.981 | S. cerevisiae deletion strains, locus YHR079C, strain IRE1, active compounds read low 0.985 | S. cerevisiae deletion strains, locus YHR094C, strain hxt1, active compounds read low 1 | S. cerevisiae deletion strains, locus YHR129C, strain ARP1, active compounds read low 1.02 | S. cerevisiae deletion strains, locus YHR200W, strain rpn10, active compounds read low 1.01 | S. cerevisiae deletion strains, locus YIL066C, strain RNR3, active compounds read low 0.97 | S. cerevisiae deletion strains, locus YIL073C, strain SPO22, active compounds read low 1.07 | S. cerevisiae deletion strains, locus YIL125W, strain kgd1, active compounds read low 0.992 | S. cerevisiae deletion strains, locus YIR030C, strain dcg1, active compounds read low 0.997 | S. cerevisiae deletion strains, locus YJL095W, strain BCK1, active compounds read low 0.884 and 1.01 | S. cerevisiae deletion strains, locus YJL134W, strain LCB3, active compounds read low 0.993 | S. cerevisiae deletion strains, locus YJL168C, strain set2, active compounds read low 0.995 | S. cerevisiae deletion strains, locus YJL187C, strain SWE1 (second series), active compounds read low 0.972 | S. cerevisiae deletion strains, locus YJR066W, strain TOR1, active compounds read low 0.935 | S. cerevisiae deletion strains, locus YKL009W, strain mrt4, active compounds read low 1.02 | S. cerevisiae deletion strains, locus YKL068W, active compounds read low 0.996 | S. cerevisiae deletion strains, locus YKL085W, strain MDH1 (second series), active compounds read low 1.02 | S. cerevisiae deletion strains, locus YKL085W, strain MDH1, active compounds read low 1.02 | S. cerevisiae deletion strains, locus YKL190W, strain CNB1, active compounds read low 0.988 | S. cerevisiae deletion strains, locus YKR001C, strain vps1, active compounds read low 0.961 | S. cerevisiae deletion strains, locus YLR039C, strain RIC1, active compounds read low 0.774 | S. cerevisiae deletion strains, locus YLR058C, strain SHM2, active compounds read low 0.98 | S. cerevisiae deletion strains, locus YLR102C, strain apc9, active compounds read low 1.01 | S. cerevisiae deletion strains, locus YLR113W, strain HOG1, active compounds read low 0.92 | S. cerevisiae deletion strains, locus YLR268W, strain sec22, active compounds read low 0.93 | S. cerevisiae deletion strains, locus YLR330W, strain CHS5, active compounds read low 1.01 | S. cerevisiae deletion strains, locus YLR342W, strain FKS1 (second series), active compounds read low 0.96 | S. cerevisiae deletion strains, locus YLR371W, strain rom2, active compounds read low 1.03 | S. cerevisiae deletion strains, locus YLR418C, strain cdc73, active compounds read low 0.936 | S. cerevisiae deletion strains, locus YML016C, strain PPZ1, active compounds read low 0.987 | S. cerevisiae deletion strains, locus YML032C, strain rad52, active compounds read low 0.978 | S. cerevisiae deletion strains, locus YML124C, strain tub3, active compounds read low 1.01 | S. cerevisiae deletion strains, locus YMR078C, strain ctf18, active compounds read low 0.997 | S. cerevisiae deletion strains, locus YMR223W, strain ubp8, active compounds read low 0.991 | S. cerevisiae deletion strains, locus YMR307W, strain GAS1, active compounds read low 0.95 | S. cerevisiae deletion strains, locus YNL067W, strain RPL9B, active compounds read low 0.996 | S. cerevisiae deletion strains, locus YNL128W, strain TEP1, active compounds read low 0.967 | S. cerevisiae deletion strains, locus YNL153C, strain GIM3, active compounds read low 1.04 | S. cerevisiae deletion strains, locus YNL183C, strain NPR1, active compounds read low 0.936 | S. cerevisiae deletion strains, locus YNL233W, strain BNI4, active compounds read low 1.06 | S. cerevisiae deletion strains, locus YNL250W, strain rad50, active compounds read low 0.993 | S. cerevisiae deletion strains, locus YNL271C, strain bni1, active compounds read low 0.99 | S. cerevisiae deletion strains, locus YNL298W, strain CLA4, active compounds read low 0.986 | S. cerevisiae deletion strains, locus YNL307C, strain MCK1, active compounds read low 0.942 | S. cerevisiae deletion strains, locus YNL322C, strain KRE1, active compounds read low 1 | S. cerevisiae deletion strains, locus YNR052C, strain pop2, active compounds read low 1 | S. cerevisiae deletion strains, locus YOL012C, strain htz1 1.58 | S. cerevisiae deletion strains, locus YOL147C, strain pex11, active compounds read low 1 | S. cerevisiae deletion strains, locus YOR061W, strain CKA2, active compounds read low 0.967 | S. cerevisiae deletion strains, locus YOR069W, strain VPS5, active compounds read low 0.988 | S. cerevisiae deletion strains, locus YOR136W, strain idh2, active compounds read low 1.01 | S. cerevisiae deletion strains, locus YOR144C, strain elg1, active compounds read low 1 | S. cerevisiae deletion strains, locus YOR184W, strain ser1, active compounds read low 0.903 | S. cerevisiae deletion strains, locus YOR231W, strain MKK1, active compounds read low 0.963 | S. cerevisiae deletion strains, locus YOR316C, strain cot1, active compounds read low 0.994 | S. cerevisiae deletion strains, locus YPL256C, strain CLN2, active compounds read low 0.957 | S. cerevisiae deletion strains, locus YPR119W, strain clb2, active compounds read low 0.994 | S. cerevisiae deletion strains, locus YPR141C, strain kar3, active compounds read low 0.991 | S. cerevisiae deletion strains, locus YPR163C, strain tif3, active compounds read low 0.967 | S. cerevisiae deletion strains, locus YPR167C, strain met16, active compounds read low 1.02 | S. cerevisiae deletion strains, strain wtn01, active compounds read low 0.972 | S. cerevisiae strains, strain wild type, active compounds read low 0.968
